Measurements taken from PubChem BioAssay AID504408 (Broad Institute, 2011).
Screen size: about 300,000 compounds; about 5,200 (1.7%) were called active. The sample holds actives, similar compounds and a random draw of the others, so the mix is not that of the screen.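 Rule for the calls: active = mean replicate activation of at least 50% with a set share of replicates each reaching 50%; inconclusive = only one of those two conditions met; inactive = mean below 50% and too few replicates reaching it.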

Experiment: HSF-1 response element luciferase induction – NIH3T3-HGL cells, MG132 stress, luminescence, single point, primary screen (AID 504408);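 note: 0% = median of the neutral control wells and 100% = twice that signal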
Conditions: NIH3T3-HGL HSF-1 luciferase reporter, MG132, 8 h; at 9 µM; active compounds read high; 100% = twice DMSO control signal

SMILES | activation
COc1ccc(C(=O)Nc2ccnn2C2CCN(Cc3ccncc3)CC2)cc1 | 0.31% (inactive)
COc1ccc(NS(=O)(=O)c2ccc(C)c(C(=O)NNC(=O)c3csc(N4CCOCC4)n3)c2)cc1 | 4.38% (inactive)
Cc1ccc(OCCNC(=O)CNC(=O)c2ccc(C)c(C)c2)cc1 | 16.2% (inactive)
Cc1csc(NC(=O)C2=COCCO2)n1 | 13% (inactive)
O=C1[C@H]2[C@@H](c3ccc(Cl)cc3)N3C(=O)N(c4cccc(F)c4)C(=O)[C@@]3(Cc3ccccc3)[C@H]2C(=O)N1C1CCCCC1 | -0.394% (inactive)
Cc1ccc2nc(-c3ccc(Br)cc3)cn2c1 | -34.2% (inactive)
CN(CC(=O)NNC(=O)CNC(=O)c1ccccc1Cl)S(=O)(=O)c1ccc(Cl)cc1 | -6.99% (inactive)
COc1ccc(-n2c(SCC(=O)NCc3ccco3)nnc2-c2c[nH]c3ccccc23)cc1 | 7.75% (inactive)
O=C(NCCS(=O)(=O)NCc1ccc(F)cc1)c1ccccc1 | 2.75% (inactive)
Cc1c(NC(=O)CN(C)CC(=O)Nc2ccc(F)c(F)c2F)c(=O)n(-c2ccccc2)n1C | 1.95% (inactive)
Cc1cc([N+](=O)[O-])ccc1NC(=O)C1CCCO1 (centres undefined) | 0.502% (inactive)
Cc1ccc(NC(=O)c2csc3c2CCCC3)cc1 | 59.9% (active)
Cn1ccsc1=NC(=O)c1cc(S(=O)(=O)N2CCOCC2)ccc1Cl | 0.095% (inactive)
CCCCn1c(N)c(N(CCC(C)C)C(=O)c2ccc(COc3ccccc3)o2)c(=O)[nH]c1=O | 7.06% (inactive)
Oc1ccccc1CNc1ncc(Br)cc1Br | 114% (active)
Cc1ccc(/C=C/C(=O)Nc2ccc([N+](=O)[O-])c(NC(=O)/C=C/c3ccc(C)o3)c2)o1 | 73% (active)
O=C(Nc1ccc(F)cc1)c1cc2c(s1)CCCC2 | 91.6% (active)
COc1cccc(C2Nc3cccc4cccc(c34)N2)c1 | 1.58% (inactive)
CC(=O)Nc1cccc(C(=O)OCC(=O)Nc2nnc(-c3ccccc3)o2)c1 | -13.5% (inactive)
O=C(c1ccc(Cl)cc1)c1cnc(Nc2ccccc2)s1 | 34.7% (inactive)

SMILES | activation
CC(=O)Nc1ccc(C(=O)NNC(=O)CCCCC(=O)NNC(=O)c2ccc(NC(C)=O)cc2)cc1 | 0.0985% (inactive)
Cc1ccc(S(=O)(=O)CCC(=O)Nc2nnc(CC(C)C)s2)cc1 | 16.5% (inactive)
CCOc1ccccc1Nc1ccc2nonc2c1[N+](=O)[O-] | -13.1% (inactive)
COc1ccc(CC(=O)OC(C)C(=O)Nc2ccc(S(N)(=O)=O)cc2)cc1 (centres undefined) | -0.48% (inactive)
O=[N+]([O-])c1ncc(Br)cc1Nc1ccccc1 | -4.85% (inactive)
CCCCn1c(N)c(N(CC(C)C)C(=O)CN(C)S(=O)(=O)c2ccc(F)cc2)c(=O)[nH]c1=O | -2.61% (inactive)
Oc1ccc(CN2CCN(c3ncccn3)CC2)cc1 | 7.28% (inactive)
COC(=O)c1ccc(COc2ccc(C#N)cc2)o1 | 10.5% (inactive)
CCN(CC(=O)Nc1c(F)cccc1F)C(=O)CN1c2cccc3cccc(c23)S1(=O)=O | -9.4% (inactive)
Cc1ccc(-c2nc3ccccc3[nH]2)cc1N | 36.7% (inactive)
Cc1ccc(S(=O)(=O)N(C)C)cc1NC(=O)COC(=O)c1c(C)noc1C | 63.2% (active)
CCOC(=O)N1CCN(C(=O)CNC(=O)Cc2ccc(Cl)cc2)CC1 | 9.04% (inactive)
COc1ccc(-c2c3c(=O)n(C)c(=O)n(C)c3cn2NC(C)=O)cc1 | -5.15% (inactive)
COc1ccc2oc(C(=O)NCc3ccco3)c(C)c2c1 | 6.69% (inactive)
Cc1ccccc1Nc1nc(N)nc(CSc2ccccc2)n1 | 118% (active)
c1cnc(Nc2nc(-c3ccc4ccccc4c3)cs2)nc1 | 38.8% (inactive)
O=S(=O)(NCCCc1ccccc1)c1ccc(Br)cc1 | 11.6% (inactive)
COc1ccc2c(Cl)c(C(=O)NCc3ccco3)sc2c1 | 59.8% (active)
COc1ccc(C(=O)Nc2cccc(NC(=O)c3ccc(OC)cc3OC)n2)c(OC)c1 | -34.1% (inactive)
O=C(Cn1ncc(N2CCCC2)c(Br)c1=O)c1ccc(Cl)cc1 | 75.4% (active)

SMILES | activation
Cc1cccc(N2CC(C(=O)Nc3ccccc3N3CCCC3)CC2=O)c1C (centres undefined) | -9.91% (inactive)
CCCn1c(SCC(=O)c2ccc3c(c2)OCCO3)nnc1C(C)C | 62.4% (active)
CC1(C)C/C(=N/Nc2ccc([N+](=O)[O-])cc2[N+](=O)[O-])C(C)(C)O1 | -1.15% (inactive)
O=c1[nH]c(CSc2ncc(-c3ccc(F)cc3)n2Cc2ccco2)nc2ccccc12 | 41.8% (inactive)
CC(=O)c1c(C)[nH]c(C(=O)N2CCN(S(=O)(=O)c3ccc(F)c(F)c3)CC2)c1C | 0.878% (inactive)
Cc1nc(-c2ccc(F)cc2)c(CC(=O)Nc2cc(S(=O)(=O)N3CCCCC3)ccc2C)s1 | 44.2% (inactive)
Cc1ccc(-c2c3c(=O)n(C)c(=O)n(C)c3cn2-c2ccccc2O)cc1 | 3.5% (inactive)
Cn1c(CN2CCOCC2)nc2cc(NC(=O)c3ccc(Cl)cc3)ccc21 | 70% (active)
COc1cc2c(cc1OC)CN(C(=O)c1cc(S(=O)(=O)N3CCCCC3)ccc1Cl)CC2 | 31.4% (inactive)
Cc1onc(-c2ccccc2Cl)c1C(=O)OCc1nnc(-c2ccccc2)o1 | 23.4% (inactive)
COc1cccc(N(CC(=O)Nc2cccc(N(C)S(C)(=O)=O)c2)S(C)(=O)=O)c1 | 12.3% (inactive)
O=c1[nH]c(/C=C/c2cccc(Br)c2)nc2ccccc12 | 58.9% (active)
CCC(c1nnnn1Cc1ccccc1)N(Cc1cc2cc(OC)ccc2[nH]c1=O)CC1CCCO1 (centres undefined) | 17.4% (inactive)
CC1CCN(C2=NC(=O)/C(=C/c3ccc(O)cc3)S2)CC1 | 8.53% (inactive)
CCC(=O)NC(=S)Nc1ccc(NC(=O)c2ccco2)c(Cl)c1 | 7.81% (inactive)
Cc1cc(C(=O)N/N=C/c2ccccc2[N+](=O)[O-])c(C)o1 | 58.5% (active)
CC1=C(/C=C/C(C)=C/C=C/C(C)=C/C=C/C=C(C)/C=C/C=C(C)/C=C/C2=C(C)CCCC2(C)C)C(C)(C)CCC1 | 54.5% (active)
Cc1nc2ccccc2c(=O)n1Cc1ccc([N+](=O)[O-])cc1 | 7.48% (inactive)
CCC(=O)/C(=C(/O)c1ccccc1)c1nc2ccccc2[nH]1 | 4.66% (inactive)
